Measured values from PubChem BioAssay (NCATS).
Results filed as inconclusive are left out. Values without a mark were called inactive. The source made the active and inactive calls. The call rests on the fitted dose curve; in most records, active means well fitted cell-killing curve with a large enough effect; inconclusive means small, poorly fitted or top-dose-only effect; inactive means flat fitted curve, though single readings scatter.

Assay: Cell Viability - LYMP2-020 (AID 986);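 further: plate controls were DMSO only for no effect and tetraoctylammonium bromide at 92 µM for full effect; nearly all actives have a fitted effect of over 55% in size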
Conditions: series mostly up to 92.2 µM; activity change, negative = viability loss: at the top concentration
From the text: NIH Chemical Genomics Center [NCGC]
NIH Molecular Libraries Screening Centers Network [MLSCN]
National Institutes of Environmental Health Sciences [NIEHS]
National Toxicology Program [NTP]
We have developed a 1536-well cell-based assay for quantitative high throughput screening (qHTS) against a number of cell lines to determine in vitro cytotoxicity of small molecules. This particular assay uses a human lymphoblastoid cell line (LYMP2-020) purchased from Coriell Institute for Medical Research.
NCGC Assay Protocol Summary:
The CellTiter-Glo luminescent cell viability assay (Promega) is a homogeneous method to measure the number of viable cells in culture. The end point readout of this assay is based on quantitation of intracellular ATP, an indicator of metabolic activity, using the luciferase reaction. Luciferase catalyzes the oxidation of beetle Luciferin to oxyluciferin and light in the presence of ATP. The luminescent signal is proportional to amount of ATP present.
Using the CellTiter-Glo luminescent cell viability assay, the amount of cellular ATP was measured in the lymphoblastoid cell line with complete culture medium following compound treatment for 24 hours. The assay was performed in opaque white Kalypsys 1536-well plates. In the screen, tetraoctylammonium bromide was used as positive control. Library compounds were measured for their ability to cause acute toxicity in the cell line, as reflected by a decrease in intracellular ATP levels, in a concentration-dependent manner. […] AC50 values were determined from concentration-response data modeled with the standard Hill equation.
qHTS protocol for CellTiter Glo lymphoblastoid cellular assay
[Step] [Parameter] [Value] [Description]
1. Reagent; 5 uL; 2500 lymphoblastoid cells/well
2. Time; 5 hr; 37 C incubation
4. Controls; 23 nL; Tetraoctylammonium bromide 6.4pM to 92 uM
5. Time; 24 hr; 37 C incubation
6. Reagent; 5 uL; CellTiter Glo reagent
7. Time; 30 min; Room Temperature
8. Detection; Luminescence; Viewlux plate reader
Keywords: cell viability, cytotoxicity, lymphoblastoid cell line, luminescence, NTPHTS, NTPHTS_NCGC, NIEHS, DSSTox, MLSMR, MLSCN, NIH Roadmap, qHTS, NCGC

| SMILES | activity change, negative = viability loss [%] | outcome |
| --- | --- | --- |
| C[C@]12CCC(=O)C=C1CC[C@@H]1[C@@H]2CC[C@@]2(C)[C@H]1CC[C@]2(C)O | -17.9 | – |
| CC(C)NC(C)C | 11.2 | – |
| CN1C[C@H](C(=O)N[C@]2(C)O[C@@]3(O)[C@@H]4CCCN4C(=O)[C@H](Cc4ccccc4)N3C2=O)C=C2c3cccc4[nH]cc(c34)C[C@H]21 | -19.3 | – |
| COc1cc(OC)c(OC)cc1C=O | 3.82 | – |
| CC(C)c1cccc(C(C)C)c1O | 7.68 | – |
| COP(=S)(OC)Oc1ccc(SC)c(C)c1 | -1.04 | – |
| Nc1ccccc1 | -9.21 | – |
| Oc1ccc(Cl)cc1 | -2.44 | – |
| Clc1ccc(C(c2ccc(Cl)cc2)C(Cl)(Cl)Cl)cc1 | 5.37 | – |
| C[C@]1(O)CC[C@H]2[C@@H]3CCC4=CC(=O)CC[C@]4(C)[C@@]3(F)[C@@H](O)C[C@@]21C | 6.17 | – |
| C[C@]12CCC(=O)C=C1CC[C@@H]1[C@@H]2CC[C@]2(C)C(=O)CC[C@@H]12 | – | inactive |
| COC(=O)C(c1ccccc1)C1CCCCN1 (stereo not drawn) | -11.5 | – |
| CCC(C)(C)c1ccc(O)cc1 | -10.8 | – |
| CCCC(C)(COC(N)=O)COC(N)=O | 1.5 | – |
| O=P1(N(CCCl)CCCl)NCCCO1 (stereo not drawn) | -6.25 | – |
| CCOC(=O)CC(SP(=S)(OC)OC)C(=O)OCC (stereo not drawn) | -7.55 | – |
| NCCc1ccc(O)cc1 | -7.04 | – |
| Nc1ccccc1C(=O)O | 4.03 | – |
